Sfp inh = Sfp phosphopantetheinyl transferase inhibition | Potency, µM, actives largely listed as inhibitors | Biochemical Sfp PPTase activity, qHTS | 310,000 compounds, 3.5% hits | AID 1490;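 note: the enzyme is Sfp with the accession as filed and its product quenches rhodamine fluorescence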
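Compounds were incubated with enzyme (final 15 nM) for 15 min at room temperature before substrate addition started the reaction. Fluorescence at 525 nm excitation, 598 nm emission was recorded immediately and after 30 minutes.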
VDR inh = vitamin D3 receptor (human) inhibition; AID 504847; VDR-SRC2-3 peptide fluorescence polarization, 2 h; Potency, µM, hits mostly inhibitors; 400,000 compounds, 0.93% hits; P11473
Target sequence (P11473 whole entry, looked up): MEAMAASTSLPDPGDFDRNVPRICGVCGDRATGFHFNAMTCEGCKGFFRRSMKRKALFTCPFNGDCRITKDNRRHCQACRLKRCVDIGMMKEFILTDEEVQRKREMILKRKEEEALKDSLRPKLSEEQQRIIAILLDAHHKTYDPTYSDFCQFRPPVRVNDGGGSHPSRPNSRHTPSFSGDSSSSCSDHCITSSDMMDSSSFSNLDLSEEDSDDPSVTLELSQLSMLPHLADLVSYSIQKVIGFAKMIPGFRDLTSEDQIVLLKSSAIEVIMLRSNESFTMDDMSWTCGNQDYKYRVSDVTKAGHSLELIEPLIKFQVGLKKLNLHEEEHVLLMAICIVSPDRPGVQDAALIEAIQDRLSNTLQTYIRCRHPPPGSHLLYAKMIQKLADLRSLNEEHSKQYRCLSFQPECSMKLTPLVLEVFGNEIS
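Compounds are added to VDR with labelled SRC2-3 coactivator peptide and held 2 h at room temperature. Inhibition of the VDR–peptide interaction is then read as a change in fluorescence polarization.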
ALOX12 inh = ALOX12 (human) lipoxygenase inhibition; P18054; purified 12hLO, xylenol orange hydroperoxide absorbance; Potency, µM (series often up to 108 µM), hits mostly inhibitors; 580,000 compounds, 1.1% hits; AID 1671190
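Hydroperoxide product was detected by ferrous iron/xylenol orange as the 573 to 405 nm absorbance ratio. Arachidonic acid at 40 uM (final) was turned over for 30 min at room temperature by 150 nM human 12hLO, pH 7.0 Hepes buffer, after 15 min compound preincubation.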
PLK1 PBD block = blocks phosphopeptide binding to human PLK1 polo-box domain; Potency, µM, usual class: inhibitors; Plk1 PBD binding of FITC phosphopeptide, fluorescence polarization; 360,000 compounds, 2.8% hits; note: series mostly up to about 57 µM; nearly all actives have a fitted effect of over 65% in size
Of the large screens only hits and unclear results are named; the others gave an inactive call. A selection: hits, their analogues and other compounds. The true share with any hit is near 4.2%. Calls come from the whole dose curve; as a rule, active = well fitted curve in the direction sought with a large enough effect; inconclusive = small, poorly fitted or top-dose-only effect, or another doubt; inactive = no such curve, though single readings can be large; an effect the other way counts as inactive or inconclusive.

Cn1c(=O)c2c([nH]c(=S)n2CCCc2ccccc2)n(C)c1=O	Sfp inh 50µM, VDR inh 79µM, ALOX12 inh 1.3µM
COc1ccccc1-c1cnc(C(O)c2c(C)cccc2C)[nH]1 (centres undefined)	none (no result: Sfp inh, VDR inh)
C=CCn1c(SCC(=O)NC2CCS(=O)(=O)C2)nc2scc(C3CC3)c2c1=O (centres undefined)	none
CC(C)CN1C(=O)/C(=C/c2ccco2)NC1=S	Sfp inh 35µM, ALOX12 inh 28µM, PLK1 PBD block inconclusive
CC(O)CSc1nc2c(c(=O)[nH]c(=O)n2C)n1Cc1ccccc1 (centres undefined)	ALOX12 inh inconclusive
O=C(Nc1ccc2c(c1)OCCO2)c1ccc(CN2CCOCC2)cc1	none
CCCCc1cc(=O)oc2cc(OCC(=O)Nc3ccccn3)ccc12	none
C/C(=N\Nc1cc(Cl)nc(C)n1)c1ccccc1	none
COc1cc(/C=C(/C#N)C(=O)Nc2cccc3ncccc23)cc(OC)c1OC	ALOX12 inh 16µM (no result: Sfp inh, VDR inh, PLK1 PBD block)
COc1cc(NS(=O)(=O)c2ccc(NC(=S)NC(=O)/C=C/c3ccc(F)cc3)cc2)ncn1	PLK1 PBD block inconclusive
Cn1nccc1C(=O)Nc1sc2c(c1C(N)=O)CCCC2	none
CC1(c2ccc3ccccc3c2)CCC(=O)O1 (centres undefined)	none (no result: Sfp inh)
O=C(COc1ccc(F)cc1)Nc1nc(-c2cccnc2)cs1	none (no result: Sfp inh, VDR inh)
CCc1nnc(NS(=O)(=O)c2ccc(NC(=S)NC(=O)c3ccc(Br)cc3)cc2)s1	Sfp inh inconclusive, VDR inh inconclusive, ALOX12 inh 5.62µM, PLK1 PBD block inconclusive
O=C(c1ccc2c(=O)n3c(nc2c1)CCCCC3)N1CCN(c2ccc(F)cc2)CC1	Sfp inh inconclusive
N#CC(=Cc1ccc(-c2ccccc2)cc1)C(=O)c1ccccc1	ALOX12 inh inconclusive, PLK1 PBD block 1.5µM (no result: Sfp inh, VDR inh)
C=CCN(C(=O)CCC(=O)O)C1CC(=O)N(c2ccc(OC)cc2)C1=O (centres undefined)	ALOX12 inh inconclusive
COc1ccc(CNC(=O)CCS(=O)(=O)c2ccc(Br)cc2)cc1	PLK1 PBD block inconclusive
Nc1ccc(-c2nc3ccc(N)cc3[nH]2)cc1	none
CC1=CSC2=NC(=O)/C(=C\c3cccn3-c3ccccc3)C(=N)N12	Sfp inh 10µM
COC(=O)CC1C(=O)NCCN1C(=S)NC(=O)c1ccccc1[N+](=O)[O-] (centres undefined)	Sfp inh 79.4µM, ALOX12 inh inconclusive
Cc1nc(-c2ccccn2)nc(N(C)c2ccccc2)c1Cl	none
COc1ccc(-c2cc(NC=O)c3ncc(-c4ccc(OC)c(OC)c4)n3c2)c(OC)c1	ALOX12 inh 56.2µM (no result: Sfp inh, VDR inh)
CC(=O)Nc1nc(-c2ccccc2)c(-c2ccccc2)s1	none (no result: Sfp inh, ALOX12 inh, PLK1 PBD block)
O=C(Cc1csc(N2CCOCC2)n1)N/N=C/c1ccc(O)c(O)c1O	Sfp inh 10µM, PLK1 PBD block 11µM
CCCCCCCCCCCCCCCCn1cc[n+](C)c1	Sfp inh 22µM, ALOX12 inh inconclusive
O=C(CSc1ccc(Cl)cc1)NC(=O)c1ccccc1	PLK1 PBD block 12µM (no result: Sfp inh)
COc1ccc(C2NC(=S)NC3=C2CCc2ccccc23)cc1 (centres undefined)	ALOX12 inh 40µM (no result: Sfp inh, VDR inh, PLK1 PBD block)
CCc1nnc(NS(=O)(=O)c2ccc(N/C=C\C(=O)c3ccc4ccccc4c3)cc2)s1	PLK1 PBD block 24µM
O=C(/C=C/c1ccc(-c2ccccc2[N+](=O)[O-])o1)c1ccc(Br)cc1	none
COc1ccc(OC)c(NC(=O)CCN2CCCC(C)C2)c1 (centres undefined)	none
COc1ccccc1NS(=O)(=O)c1cccc(-n2c(O)c(C=Nc3ccccc3C(=O)O)c3ccccc3c2=O)c1	ALOX12 inh inconclusive, PLK1 PBD block 30µM
Cn1cccc1Cc1nnc(SCC(=O)NCc2ccc(F)cc2)n1-c1ccc(F)cc1	none
CN(C)c1ccc(/C=N/n2cnn(Cc3ccccc3Cl)c2=S)cc1	ALOX12 inh inconclusive, PLK1 PBD block inconclusive
CC(=O)c1c(C)oc2c(Br)cc(NS(=O)(=O)c3ccc(Br)cc3)cc12	ALOX12 inh 45µM (no result: Sfp inh, PLK1 PBD block)
CCc1ccc(OCC(=O)c2c(O)c3ccccc3oc2=O)cc1	ALOX12 inh inconclusive
Nc1cccc2[nH]c(C(F)(F)F)nc12	ALOX12 inh inconclusive, PLK1 PBD block inconclusive
COc1ccc(S(=O)(=O)N(CC(N)=O)C2CCCCC2)cc1Cl	PLK1 PBD block 12µM
Cc1sc(N2CCN(S(=O)(=O)c3ccc4c(c3)NC(=O)CO4)CC2)nc1-c1ccccc1	none
Cc1ccc(S(=O)(=O)Nc2ccc(-c3ccc(N4CCCCCC4)nn3)cc2)c(C)c1	none (no result: Sfp inh, PLK1 PBD block)
Cc1c(CC(=O)N[C@H](C(=O)O)C(C)C)c(=O)oc2cc3c(cc12)CCC(C)(C)O3	VDR inh inconclusive, PLK1 PBD block 21.2µM
NC(=O)NC(=O)COC(=O)c1cc(-c2ccco2)nc2ccccc12	ALOX12 inh 14µM (no result: Sfp inh, VDR inh, PLK1 PBD block)
CCCCN(CC)Cc1ccc(CNC(=S)Nc2c(C)cc(C)cc2C)o1	Sfp inh 45µM, ALOX12 inh inconclusive, PLK1 PBD block 13µM
Cc1ccc(C(=O)N/C(=C\c2ccc(-c3ccccc3[N+](=O)[O-])o2)C(=O)NCCCN2CCOCC2)cc1	Sfp inh inconclusive, VDR inh inconclusive, PLK1 PBD block 26.7µM
O=C(COC(=O)/C=C/c1ccc(F)cc1)NCc1ccco1	none
CON(C)C(=O)c1ccc2noc(-c3ccccc3)c2c1	none (no result: Sfp inh, VDR inh, PLK1 PBD block)
Cn1c(-[n+]2c(-c3ccccc3)cc(-c3ccccc3)cc2-c2ccccc2)nc2cc([N+](=O)[O-])ccc21	Sfp inh 22µM, ALOX12 inh inconclusive
COc1ccc(N2CCN(C(=O)c3ccc4c(c3)NC(=O)C(CSCc3ccccc3F)N4)CC2)cc1 (centres undefined)	ALOX12 inh 4.47µM, PLK1 PBD block inconclusive (no result: Sfp inh, VDR inh)
O=C(COC(=O)c1c2c(nc3ccccc13)/C(=C/c1ccco1)CC2)NC1CCCC1	Sfp inh 50µM, ALOX12 inh 25µM, PLK1 PBD block inconclusive
CC1CCN(c2ccc3nnc(CCC(=O)Nc4cccc(F)c4)n3n2)CC1	PLK1 PBD block 27µM
CCN1/C(=C/C=C/C=C/c2sc3ccccc3[n+]2CC)Sc2ccccc21	Sfp inh 45µM, VDR inh inconclusive (no result: ALOX12 inh, PLK1 PBD block)
O=C(C1CCCO1)N1CCN(Cc2c(O)ccc3ccccc23)CC1 (centres undefined)	VDR inh 50.1µM, ALOX12 inh inconclusive, PLK1 PBD block 11.9µM
Cc1cccnc1NC(=O)c1cc2ccccc2oc1=O	none
Cc1csc(NC(=O)c2ccc3ccccc3n2)n1	ALOX12 inh 14µM
CNC(=O)NC(=O)CN(C1CCCC1)C1CCCC1	none (no result: Sfp inh, VDR inh, PLK1 PBD block)
COCc1c(C(=O)OC)nnn1-c1ccc(C(F)(F)F)cc1[N+](=O)[O-]	PLK1 PBD block 26.7µM
CCOc1ccc(CNC(=S)N/N=C/c2ccc(OC)c(OC)c2)cc1	ALOX12 inh 14µM
O=C(CSc1nnc(-c2cccnc2)n1C1CCCCC1)NC1CCCCC1	none
COc1ccc(-n2c(SCC(=O)Nc3ccc(Br)cc3)nc(O)cc2=O)cc1	ALOX12 inh 2.24µM
Cc1ccc(C(=O)CSc2nsc(C)c2C#N)cc1	Sfp inh 20µM, VDR inh inconclusive, ALOX12 inh inconclusive, PLK1 PBD block 15µM
Cc1ccc(/C=C/C(=O)Nc2ncc(C)s2)o1	Sfp inh 12.6µM
